{"source": "PubChem BioAssay AID624483", "about": "(NMMLSC, 2012)", "note": "Hit rate of the full screen: of about 360,000 compounds, about 11,000 (3.1%) were called active. About 2% were inconclusive and are not listed. Only a selection was taken, and actives are over-represented in it overall. A number with no mark means an inactive call. No stated cut-off is given here; in the data, active means fluorescence intensity above about 16000; inconclusive means no clear call, values can overlap the other calls; inactive means below that."}
{"assay": "counter-screen for toxin protease inhibitors: compound fluorescence, primary screen, artefact control for toxin protease inhibitor project, biochemical, multiplex microsphere, HTS (AID 624483)", "conditions": "compound autofluorescence counterscreen, microsphere flow cytometry; stronger effect = higher value"}
{"smiles": "COCCCNC(=O)c1ccc(-c2c(C)noc2C)c2ccoc12", "fluorescence intensity": 3520}
{"smiles": "CCOC(=O)CNC(=O)CSc1nc2cccnc2n1CC", "fluorescence intensity": 4460}
{"smiles": "COc1ccc(OCc2ccc(-c3nc4ccccc4c(=O)n3N)o2)cc1", "fluorescence intensity": 2450}
{"smiles": "COc1ccc(CC(N)c2csc(NC(=O)Nc3ccc(C(C)C)cc3)n2)cc1", "note": "(stereo not drawn)", "fluorescence intensity": 3480}
{"smiles": "CCCNC(=O)c1cc(C2CCCCN2S(=O)(=O)c2ccc(C#N)cc2)on1", "note": "(stereo not drawn)", "fluorescence intensity": 3490}
{"smiles": "COc1ccc(-n2c(SCC(=O)Nc3ccc4c(c3)OCO4)nnc2C(C)N2CCCCC2)cc1", "note": "(stereo not drawn)", "fluorescence intensity": 6740}
{"smiles": "Cc1ccc(S(=O)(=O)N2CCC(C(=O)OCC(=O)N3CC(=O)Nc4ccccc43)CC2)cc1", "fluorescence intensity": "23100 (active)"}
{"smiles": "COc1cc(NC(=O)C2CC(c3ccccc3O)=NO2)c(OC)cc1Cl", "note": "(stereo not drawn)", "fluorescence intensity": 3150}
{"smiles": "CCN(CC)c1ncnc2c1ncn2[C@H]1CN(Cc2cccs2)C[C@@H](CO)O1", "fluorescence intensity": 3720}
{"smiles": "COC(=O)c1ccc(Oc2nc(NC(C)C)nc(SC)n2)cc1", "fluorescence intensity": 2470}
{"smiles": "Fc1ccc2nc(-c3ccccc3)nc(SCc3nnc(-c4ccccc4)o3)c2c1", "fluorescence intensity": 4280}
{"smiles": "COCCNC(=O)CSc1nc2c(n1-c1ccccc1)CCCC2", "fluorescence intensity": 3860}
{"smiles": "O=C(CSc1nc2ccccc2o1)N1CCN(c2ccccc2)CC1", "fluorescence intensity": 2560}
{"smiles": "COc1ccccc1N1CCN(S(=O)(=O)c2ccc3c(c2)NC(=O)CS3)CC1", "fluorescence intensity": 5880}
{"smiles": "O=C(O)CCC(=O)N(Cc1cccs1)Cc1cccs1", "fluorescence intensity": 9340}
{"smiles": "O=C(Nc1cc(Br)ccc1F)c1nc[nH]c1C(=O)NCc1ccccc1", "fluorescence intensity": 4670}
{"smiles": "CC1(C)C(=O)C2(CCCCC2)C(=O)OC1c1cccs1", "note": "(stereo not drawn)", "fluorescence intensity": "20700 (active)"}
{"smiles": "Cc1ccc(S(=O)(=O)NCCC(c2ccccc2)c2ccccc2)cc1C(=O)O", "fluorescence intensity": 3790}
{"smiles": "COc1cc2ccccc2cc1C(=O)Nc1ccccc1C", "fluorescence intensity": 3900}
{"smiles": "COc1cccc(N(CC(=O)N2CCc3ccccc3C2)S(C)(=O)=O)c1", "fluorescence intensity": "22900 (active)"}
{"smiles": "O=C(/C=C/c1ccc(Cl)cc1)N1CCN(c2ccccc2[N+](=O)[O-])CC1", "fluorescence intensity": 2480}
{"smiles": "CC(C)Cc1ccc(-c2cc3nc(NCc4cccc(Cl)c4)ccn3n2)cc1", "fluorescence intensity": 3700}
{"smiles": "COCCNc1nc(NCc2ccc(NC(C)=O)cc2)c2sccc2n1", "fluorescence intensity": 3410}
{"smiles": "CN1C[C@@H](CO)O[C@@H](n2cnc3c(N4CCN(CCO)CC4)ncnc32)C1", "fluorescence intensity": 3470}
{"smiles": "CC(C)CCNC(=O)c1[nH]c(C(F)(F)F)nc1-c1ccccc1", "fluorescence intensity": 5980}
{"smiles": "C=CCn1c(N)cc(=O)nc1SCC(=O)Nc1cccc2ccccc12", "fluorescence intensity": 4460}
{"smiles": "COc1cccc(-c2cc3nc(NCCOc4ccccc4Cl)n(C)c(=O)c3s2)c1", "fluorescence intensity": 3580}
{"smiles": "O=C(NC1CCCCCCC1)c1cccs1", "fluorescence intensity": 3700}
{"smiles": "COc1ccc(CN2CN(C3CCCC3)CSC2=S)cc1", "fluorescence intensity": 3230}
{"smiles": "O=C(CCl)Nc1ccc(Sc2ccc(NC(=O)CCl)cc2)cc1", "fluorescence intensity": 4330}
{"smiles": "O=C(NCc1cccnc1)c1cc(C2CCCN(C(=O)C3CCCCC3)C2)on1", "note": "(stereo not drawn)", "fluorescence intensity": 3680}
{"smiles": "CN(C)C(=O)c1cccc(-c2cnc3sc(NCc4ccc5c(c4)OCO5)nn23)c1", "fluorescence intensity": 3900}
{"smiles": "O=C(NC1CCCC1)c1ccc(Br)s1", "fluorescence intensity": "17100 (active)"}
{"smiles": "CCS(=O)(=O)Nc1ccc(C2=NN(C(C)=O)C(c3cccs3)C2)cc1", "note": "(stereo not drawn)", "fluorescence intensity": 2400}
{"smiles": "CCCCNC(=O)CN1C(=O)NC(Cc2ccccc2)(Cc2ccccc2)C1=O", "fluorescence intensity": 5690}
{"smiles": "CC(=O)N(O)CCCCCNC(=O)CCC(=O)N(O)CCCCCNC(=O)CCC(=O)N(O)CCCCCNC(=O)CCC(=O)O", "fluorescence intensity": 3470}
{"smiles": "COc1cccc(N(CC(=O)NC2CCCC2)C(=O)Cn2nnc(-c3ccc(C)cc3)n2)c1", "fluorescence intensity": "20000 (active)"}
{"smiles": "CN1CCN(c2ccncc2S(=O)(=O)N2CCCC2)CC1", "fluorescence intensity": 3800}
{"smiles": "COc1ccc(NC(=O)CSc2nc(NS(=O)(=O)c3ccc(C)cc3)cc(=O)[nH]2)cc1", "fluorescence intensity": "19100 (active)"}
{"smiles": "Cc1ccc(-c2csc(SCC(=O)Nc3cc(C)on3)n2)cc1", "fluorescence intensity": "17800 (active)"}
{"smiles": "CCN(CC(=O)Nc1ccc(OC)cc1)C(=O)c1ccc(Cl)c(S(=O)(=O)N2CCCC2)c1", "fluorescence intensity": 3470}
{"smiles": "O=C(NCc1cccnc1)c1cc(C2CCCCN2C(=O)CCc2ccccc2)on1", "note": "(stereo not drawn)", "fluorescence intensity": 3910}
{"smiles": "CC1(C(=O)NS(=O)(=O)c2cccc(F)c2)CCN1C(=O)c1cccc2ccccc12", "note": "(stereo not drawn)", "fluorescence intensity": 2920}
{"smiles": "CC(C)(C)CC(=O)Nc1nc(C(N)Cc2ccc(C(F)(F)F)cc2)cs1", "note": "(stereo not drawn)", "fluorescence intensity": 2950}
{"smiles": "O=C(CSc1nnc(-c2ccc(NS(=O)(=O)c3ccccc3)cc2)o1)NCC1CCCO1", "note": "(stereo not drawn)", "fluorescence intensity": 3540}
{"smiles": "CSc1nc(-c2ccco2)nn1C(=O)CCc1ccccc1", "fluorescence intensity": "22700 (active)"}
{"smiles": "Cc1ccnc(NC(=O)c2ccoc2C)c1", "fluorescence intensity": 2220}
{"smiles": "Cc1ccn2c(=O)nc(SCC(=O)NCc3ccc(F)cc3)nc2c1", "fluorescence intensity": "16300 (active)"}
{"smiles": "CCCSc1nsc(N)n1", "fluorescence intensity": "17300 (active)"}
{"smiles": "CC1C/C(=N/NC(=O)c2cccs2)CC(C)(C)C1", "note": "(stereo not drawn)", "fluorescence intensity": "23000 (active)"}
{"smiles": "CN1CCN(C(=O)c2ccc(-c3cc4nc(NCc5cccnc5)n(C)c(=O)c4s3)cc2)CC1", "fluorescence intensity": 3940}
{"smiles": "Cc1sc2ccccc2c1CNC[C@H]1O[C@@H](n2ccc(=O)[nH]c2=O)[C@H](O)[C@@H]1O", "fluorescence intensity": 6010}
{"smiles": "O=C(Nc1cccc(-c2nnc(-c3ccccc3)o2)c1)C1CCCO1", "note": "(stereo not drawn)", "fluorescence intensity": 8340}
{"smiles": "CCCNC(=O)C1(C)CCN1C(=O)C1(c2ccccc2)CC1", "note": "(stereo not drawn)", "fluorescence intensity": 3570}
{"smiles": "CC1CCC(NS(=O)(=O)c2ccc3c(c2)CC(=O)N3)CC1", "note": "(stereo not drawn)", "fluorescence intensity": 6000}
{"smiles": "CCCNC(=O)CCc1c(C)nc2c(c(C)nn2-c2ccc(C)cc2)c1C", "fluorescence intensity": 3860}
{"smiles": "CC1(C(=O)NCc2ccco2)Cc2c(-c3ccc4c(c3)OCO4)ccnc2O1", "note": "(stereo not drawn)", "fluorescence intensity": 4110}
{"smiles": "Cc1ccc([C@@H]2CC(=O)[C@@H]3CN(S(=O)(=O)c4ccc(C)cc4)[C@H](c4ccccc4F)C[C@@H]3N2S(=O)(=O)c2ccc(Cl)cc2)cc1", "fluorescence intensity": 5790}
{"smiles": "CCCCCCOC(=O)NCC(O)c1ccccc1", "note": "(stereo not drawn)", "fluorescence intensity": "17600 (active)"}
{"smiles": "C#Cc1ccc(NC(=O)C2(C)CCN2C(=O)Cc2ccc(-c3ccccc3)cc2)cc1", "note": "(stereo not drawn)", "fluorescence intensity": 3720}
{"smiles": "CCOc1ccccc1C1C(C(=O)OC)=CN(C)C=C1C(=O)OC", "fluorescence intensity": "19700 (active)"}
{"smiles": "COCCCn1c(SCc2cccc(OC)c2)nc2cc(OC)c(OC)cc2c1=N", "fluorescence intensity": "23400 (active)"}
{"smiles": "CCOc1ccc2c(c1)cc(CN(C(=O)CC)C1CCCCC1)c1nnnn12", "fluorescence intensity": 3990}
{"smiles": "CCCCC(=O)N(C)c1c(CC)nc2c(OCc3ccc(Cl)cc3Cl)cccn12", "fluorescence intensity": 3970}
{"smiles": "COc1ccc(CCCc2nnc(SCc3nc4ccccc4c(=O)[nH]3)n2C)cc1", "fluorescence intensity": 4610}
{"smiles": "Cc1ccc(S(=O)(=O)N2CCCC(C(=O)N3CCN(C)CC3)C2)cc1", "note": "(stereo not drawn)", "fluorescence intensity": 5490}
{"smiles": "CCOC(=O)C1=C(CN2CCc3ccccc32)NC(=O)NC1c1cc(C)ccc1C", "note": "(stereo not drawn)", "fluorescence intensity": "23800 (active)"}
{"smiles": "O=S1(=O)CC(N2CCN(Cc3ccccc3F)CC2)CN1Cc1cn(Cc2ccccc2)nn1", "note": "(stereo not drawn)", "fluorescence intensity": 5590}
{"smiles": "COc1ccc(-c2cc(NC=O)c3ncc(-c4cccc(C(=O)N(C)C)c4)n3c2)c(OC)c1", "fluorescence intensity": 3580}
{"smiles": "O=C1c2cccc3c([N+](=O)[O-])ccc(c23)C(=O)N1CC1CCCO1", "note": "(stereo not drawn)", "fluorescence intensity": 3530}
{"smiles": "NC(=O)Nc1cccc(C(F)(F)F)c1", "fluorescence intensity": "23300 (active)"}
{"smiles": "O=c1[nH]c(=O)n(Cc2ccco2)c2c1C(C(F)(F)F)(C(F)(F)F)N=C(c1ccco1)N2", "fluorescence intensity": "24800 (active)"}
{"smiles": "CC(OC(=O)c1ccccc1OCc1ccc(Cl)cc1)C(N)=O", "note": "(stereo not drawn)", "fluorescence intensity": 4810}
{"smiles": "Cc1cc(N=CC2=C(O)CCCC2=O)no1", "fluorescence intensity": 3160}
{"smiles": "Cc1ccc(C(=O)Nc2ccccc2C(=O)NC2CCCCC2)cc1S(=O)(=O)N1CCOCC1", "fluorescence intensity": "16600 (active)"}
{"smiles": "CC(=O)c1cccc(-c2cnc3c(NC=O)cc(-c4ccc(N(C)C)cc4)cn23)c1", "fluorescence intensity": 3260}
{"smiles": "CC(C)c1ccc(CC(=O)N2CCC2(C)C(=O)NS(=O)(=O)c2ccc(C(C)(C)C)cc2)cc1", "note": "(stereo not drawn)", "fluorescence intensity": 2850}
{"smiles": "C/C(=N\\NS(=O)(=O)c1ccccc1)c1c(O)cc(C)oc1=O", "fluorescence intensity": 5910}
{"smiles": "Cn1cc(CCC(=O)NCc2ccc3c(c2)OCO3)c2ccccc21", "fluorescence intensity": "22500 (active)"}
{"smiles": "CCOC(=O)C1(C)CCCN(C(=O)c2ccc(N(C)C)cc2)C1", "note": "(stereo not drawn)", "fluorescence intensity": 9620}
{"smiles": "Cc1cc(=O)oc2c3c(cc(OCC(=O)NCC(O)c4ccccc4)c12)OC(C)(C)CC3", "note": "(stereo not drawn)", "fluorescence intensity": 5100}
{"smiles": "O=C(CSc1ncccn1)N1CCCC1", "fluorescence intensity": 5480}
{"smiles": "CCOC(=O)c1c(NC(=O)CSc2nccc(=O)[nH]2)sc(C)c1C", "fluorescence intensity": 4560}
{"smiles": "CCOC(=O)CSc1nc2c(c(=O)n(Cc3ccccc3Cl)c(=O)n2C)n1C", "fluorescence intensity": 4690}
{"smiles": "CC1=C(C(=O)OCC2CCCCC2)C(c2ccc(F)cc2)NC(=O)N1", "note": "(stereo not drawn)", "fluorescence intensity": 3520}
{"smiles": "COCCOC(=O)C1=C(C)NC(=O)CC1c1cc2c(cc1Br)OCO2", "note": "(stereo not drawn)", "fluorescence intensity": "22200 (active)"}
{"smiles": "CCOc1ccc(-n2c(O)c(/C=N/Nc3nc(C)cc(C)n3)c3ccccc3c2=O)cc1", "fluorescence intensity": 4560}
{"smiles": "CCCNC(=O)c1cc(C2CCCCN2C(=O)OC)on1", "note": "(stereo not drawn)", "fluorescence intensity": 3000}
{"smiles": "CC1(C(=O)O)CCCN(C(=O)/C=C/c2ccccc2)C1", "note": "(stereo not drawn)", "fluorescence intensity": 3760}
{"smiles": "Cc1ccc(CN2CCN(c3ccccc3Cl)CC2)o1", "fluorescence intensity": 3970}
{"smiles": "COc1ccc(CCCNC(=O)C2Cc3c(-c4cccc(C(N)=O)c4)ccnc3O2)cc1", "note": "(stereo not drawn)", "fluorescence intensity": 3760}
{"smiles": "OC[C@@H]1CN(Cc2ccc(-c3ccccc3)cc2)C[C@H](n2cnc3c(NC4CCCC4)ncnc32)O1", "fluorescence intensity": 3740}
{"smiles": "O=C(CN1CCN(S(=O)(=O)c2ccc(Cl)s2)CC1)N1CCCCC1", "fluorescence intensity": 2870}
